Laboratory results published in PubChem BioAssay (Tox21).
The source made the active and inactive calls. Where a call stands in place of a potency, no number is given. Unless noted, the call rests on the fitted dose curve; in most records, active means well fitted curve in the direction sought with a large enough effect in the repeat runs; inconclusive means weak or mixed curves; inactive means no such curve, though single readings can be large; an effect the other way counts as inactive or inconclusive.

Tests used:
[1] = tested on: thyroid hormone receptor (rat, GH3 cells); test: qHTS assay to identify small molecule agonists of the thyroid receptor (TR) signaling pathway (AID 743066; calls by dose curve)
[2] = target: Estrogen receptor (Homo sapiens) (UniProt P03372); test: qHTS assay to identify small molecule antagonists of the estrogen receptor alpha (ER-alpha) signaling pathway (AID 743069; active means well fitted curve in the direction sought with a large enough effect in the signal ratio in the repeat runs, not every such curve was filed as active; inconclusive means weak or mixed curves, or effect the other way; inactive means no such curve, though single readings can be large or run the other way; the % refers to the signal ratio; further: potency means the concentration at half of the fitted maximal effect)
In short: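 ER-alpha-UAS-bla GripTite HEK293 line; 2% charcoal-stripped FBS overnight; plated, 4 hr 37C/5% CO2; cpd in DMSO + 17beta-estradiol, 18 hr 37C; LiveBLAzer B/G FRET substrate 2 hr RT; fluorescence intensity.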

[3] = qHTS assay to identify small molecule antagonists of the estrogen receptor alpha (ER-alpha) signaling pathway - cell viability counter screen (AID 743074; calls by dose curve;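 further: HEK293 cells carrying ER-alpha-UAS-bla reporter stimulated with 17beta-estradiol; nearly all actives have a fitted effect of over 45% in size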)
[4] = target: Estrogen receptor (Homo sapiens) (UniProt P03372); test: qHTS assay to identify small molecule agonists of the estrogen receptor alpha (ER-alpha) signaling pathway (AID 743075; calls by dose curve;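 further: HEK293 GripTite cells with ER-alpha and UAS-driven beta-lactamase reporter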; further: potency means the concentration at half of the fitted maximal effect)
[5] = target: Estrogen receptor (Homo sapiens) (UniProt P03372); test: qHTS assay to identify small molecule agonists of the estrogen receptor alpha (ER-alpha) signaling pathway using the BG1 cell line (AID 743079); conditions: BG1Luc4E2 cells, ERE-luciferase agonist, 22 h; activation: at 70.3 µM (top of the series); further: nearly all actives have a fitted effect of over 20% in size; further: potency means the concentration at half of the fitted maximal effect
[6] = qHTS assay to identify small molecule antagonists of the estrogen receptor alpha (ER-alpha) signaling pathway using the BG1 cell line (AID 743080; calls by dose curve;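 further: BG1 cells stimulated with 17beta-estradiol alongside compound; nearly all actives have a fitted effect of over 25% in size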; further: potency means the concentration at half of the fitted maximal effect)
In short: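 Readout is ONE-Glo luminescence, taken 30 min at room temperature after reagent addition, preceded by a CellTiter-Fluor viability read; BG1-Luc-4E2 cells had received compound and 17beta-estradiol for 21.5 h at 37 C.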

[7] = qHTS assay to identify small molecule antagonists of the estrogen receptor alpha (ER-alpha) signaling pathway using the BG1 cell line - cell viability counter screen (AID 743081);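 further: compound given together with 17beta-estradiol as the ER stimulus; nearly all actives have a fitted effect of over 45% in size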
[8] = target: Aromatase (Homo sapiens) (UniProt P11511); test: qHTS assay to identify aromatase inhibitors (AID 743083); further: nearly all actives have a fitted effect of over 55% in size; further: potency means the concentration at half of the fitted maximal effect
[9] = qHTS assay to identify aromatase inhibitors - cell viability counter screen (AID 743084);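 further: cells stimulated with testosterone during compound exposure; nearly all actives have a fitted effect of over 55% in size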; further: potency means the concentration at half of the fitted maximal effect
[10] = target: Aryl hydrocarbon receptor (Homo sapiens) (UniProt P35869); test: qHTS assay to identify small molecule that activate the aryl hydrocarbon receptor (AhR) signaling pathway (AID 743085); further: nearly all actives have a fitted effect of over 15% in size; further: potency means the concentration at half of the fitted maximal effect;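 on activation: HG2L7.5c1 human HepG2 liver cells with stably integrated DRE-driven firefly reporter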
In short: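 Stably transfected human liver carcinoma cells (HG2L7.5c1; 20 DRE-firefly luciferase) were incubated 5 h, dosed, and kept 24 h at 37C. Agonism was scored from increased luciferase luminescence.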

[11] = qHTS assay to identify small molecule that activate the aryl hydrocarbon receptor (AhR) signaling pathway - cell viability counter screen (AID 743086);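 further: HepG2 liver cells carrying the AhR DRE luciferase reporter; nearly all actives have a fitted effect of over 45% in size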
In short: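 Cytotoxicity counter screen: CellTiter-Fluor signal (30 min, 37 C) in 4000 HepG2 cells/well carrying the DRE-luciferase reporter, following 24 h compound exposure at 37 C.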

[12] = target: Peroxisome proliferator-activated receptor gamma (Homo sapiens) (UniProt P37231); test: qHTS assay to identify small molecule agonists of the peroxisome proliferator-activated receptor gamma (PPARg) signaling pathway (AID 743094; active means well fitted activation curve with a large enough effect in the signal ratio in the repeat runs, not every such curve was filed as active; inconclusive means weak or mixed curves, or effect the other way; inactive means no such curve, though single readings can be large or run the other way; the % refers to the signal ratio)
In short: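 Following 5 h plating at 37C, PPARg-bla HEK293H cells receive compound or DMSO for 17 h; fluorescence intensity is recorded after LiveBLAzer B/G loading for 1 h at room temperature.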

[13] = qHTS assay for small molecule agonists of the antioxidant response element (ARE) signaling pathway - cell viability counter screen (AID 743203; calls by dose curve; further: nearly all actives have a fitted effect of over 55% in size)
In short: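 Compounds in DMSO were pinned onto ARE-bla HepG2 cells plated 5 hrs earlier at 2,000 cells/well. Sixteen hours later at 37C/5% CO2, CellTiter-Glo was added and luminescence measured after 30 min at room temperature.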

[14] = qHTS assay for small molecule activators of the heat shock response signaling pathway - cell viability counter screen (AID 743209); further: nearly all actives have a fitted effect of over 50% in size; further: potency means the concentration at half of the fitted maximal effect
In short: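 Counter screen for cytotoxicity in HeLa HSE-bla reporter cells. Treatment was 5 h at 37 C; viability was detected by luminescent ATP assay (CellTiter-Glo) in the same wells as the beta-lactamase read.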

[15] = qHTS assay for small molecule activators of the heat shock response signaling pathway (AID 743210; active means well fitted activation curve with a large enough effect in the signal ratio in the repeat runs, with a control signal flat, not every such curve was filed as active; inconclusive means weak or mixed curves; the % refers to the signal ratio; further: potency means the concentration at half of the fitted maximal effect;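 on activation: HeLa cells with beta-lactamase reporter driven by heat shock elements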)
In short: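 HeLa HSE-bla cells, overnight plating; cpd in DMSO 5 h, 37 C; LiveBLAzer B/G FRET substrate 2.5 h RT; fluorescence intensity read.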

[16] = qHTS assay to identify small molecule antagonists of the peroxisome proliferator-activated receptor gamma (PPARg) signaling pathway - cell viability counter screen (AID 743194); conditions: Potency: co-treated with 50 nM rosiglitazone unless noted; further: nearly all actives have a fitted effect of over 55% in size
In short: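 Viability was measured as CellTiter-Glo luminescence in GeneBLAzer PPARg UAS-bla HEK293H cells. These cells had been exposed 17 h at 37 C to compounds together with rosiglitazone at 50 nM final, with the beta-lactamase readout taken in the same wells.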

[17] = qHTS assay for small molecule agonists of the antioxidant response element (ARE) signaling pathway (AID 743202; active means well fitted activation curve with a large enough effect in the signal ratio in the repeat runs, not every such curve was filed as active; inconclusive means weak or mixed curves, or effect the other way; inactive means no such curve, though single readings can be large or run the other way; the % refers to the signal ratio; further: potency means the concentration at half of the fitted maximal effect)
In short: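 Quantitative high-throughput format in HepG2 cells bearing an integrated ARE-beta-lactamase reporter. Compound exposure lasted 16 h at 37 C, and fluorescence was read 2 h after adding LiveBLAzer B/G substrate at room temperature.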

[18] = qHTS assay to identify small molecule antagonists of the thyroid receptor (TR) signaling pathway (AID 743065)
In short: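 Antagonism measured as loss of luciferase signal in GH3 cells stably carrying a TRE-luciferase reporter, co-treated with compound and T3 (1 nM final) for 23.5 h at 37 C. Viability was read in the same well by CellTiter-Fluor.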

[19] = target: Peroxisome proliferator-activated receptor gamma (Homo sapiens) (UniProt P37231); test: qHTS assay to identify small molecule antagonists of the peroxisome proliferator-activated receptor gamma (PPARg) signaling pathway (AID 743191; calls by dose curve; further: nearly all actives have a fitted effect of over 30% in size)
In short: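 Beta-lactamase reporter under UAS control in HEK293H PPARg-bla cells; compound treatment 17 h at 37C. Read-out: fluorescence intensity after 1 h room-temperature incubation with LiveBLAzer B/G FRET substrate.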

Aryl hydrocarbon receptor (Homo sapiens), sequence (P35869 whole entry, looked up): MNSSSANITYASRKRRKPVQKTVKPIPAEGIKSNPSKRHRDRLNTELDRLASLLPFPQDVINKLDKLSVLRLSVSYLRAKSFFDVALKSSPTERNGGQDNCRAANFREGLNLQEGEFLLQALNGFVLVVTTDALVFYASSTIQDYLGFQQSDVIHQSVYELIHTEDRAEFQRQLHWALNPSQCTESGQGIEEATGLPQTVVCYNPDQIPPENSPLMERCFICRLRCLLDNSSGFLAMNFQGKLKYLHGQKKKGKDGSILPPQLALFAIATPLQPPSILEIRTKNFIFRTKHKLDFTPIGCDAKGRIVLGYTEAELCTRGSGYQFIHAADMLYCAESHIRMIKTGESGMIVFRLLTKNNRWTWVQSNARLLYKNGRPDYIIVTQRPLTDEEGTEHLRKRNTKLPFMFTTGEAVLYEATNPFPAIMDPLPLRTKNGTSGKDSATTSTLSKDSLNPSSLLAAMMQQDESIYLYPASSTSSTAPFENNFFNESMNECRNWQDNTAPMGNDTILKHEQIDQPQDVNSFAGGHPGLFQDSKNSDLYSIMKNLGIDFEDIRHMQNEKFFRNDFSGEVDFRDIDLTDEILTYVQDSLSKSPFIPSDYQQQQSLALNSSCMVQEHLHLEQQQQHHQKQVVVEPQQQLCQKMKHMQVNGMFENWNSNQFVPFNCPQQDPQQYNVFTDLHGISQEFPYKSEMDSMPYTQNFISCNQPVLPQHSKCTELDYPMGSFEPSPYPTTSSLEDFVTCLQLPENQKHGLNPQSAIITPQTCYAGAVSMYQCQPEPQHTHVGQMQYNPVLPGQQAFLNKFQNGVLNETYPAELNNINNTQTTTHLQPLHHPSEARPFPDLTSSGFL
Estrogen receptor (Homo sapiens), sequence (P03372 whole entry, looked up): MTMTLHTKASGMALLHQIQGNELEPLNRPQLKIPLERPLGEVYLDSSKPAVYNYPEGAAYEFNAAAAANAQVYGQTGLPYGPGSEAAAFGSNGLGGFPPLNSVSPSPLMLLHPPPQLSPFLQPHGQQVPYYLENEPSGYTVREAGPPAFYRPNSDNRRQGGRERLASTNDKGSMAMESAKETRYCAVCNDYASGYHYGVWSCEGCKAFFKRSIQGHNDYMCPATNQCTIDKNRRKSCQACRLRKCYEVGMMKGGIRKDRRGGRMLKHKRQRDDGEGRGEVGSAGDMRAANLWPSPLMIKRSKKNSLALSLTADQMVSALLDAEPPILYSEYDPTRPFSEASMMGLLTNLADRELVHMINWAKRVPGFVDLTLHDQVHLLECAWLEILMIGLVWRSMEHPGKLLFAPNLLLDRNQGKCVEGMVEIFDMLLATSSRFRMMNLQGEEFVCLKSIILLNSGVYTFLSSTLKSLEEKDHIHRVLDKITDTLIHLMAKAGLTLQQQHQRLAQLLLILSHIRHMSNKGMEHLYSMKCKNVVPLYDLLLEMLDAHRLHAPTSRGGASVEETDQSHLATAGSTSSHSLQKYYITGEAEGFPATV
Peroxisome proliferator-activated receptor gamma (Homo sapiens), sequence (P37231 whole entry, looked up): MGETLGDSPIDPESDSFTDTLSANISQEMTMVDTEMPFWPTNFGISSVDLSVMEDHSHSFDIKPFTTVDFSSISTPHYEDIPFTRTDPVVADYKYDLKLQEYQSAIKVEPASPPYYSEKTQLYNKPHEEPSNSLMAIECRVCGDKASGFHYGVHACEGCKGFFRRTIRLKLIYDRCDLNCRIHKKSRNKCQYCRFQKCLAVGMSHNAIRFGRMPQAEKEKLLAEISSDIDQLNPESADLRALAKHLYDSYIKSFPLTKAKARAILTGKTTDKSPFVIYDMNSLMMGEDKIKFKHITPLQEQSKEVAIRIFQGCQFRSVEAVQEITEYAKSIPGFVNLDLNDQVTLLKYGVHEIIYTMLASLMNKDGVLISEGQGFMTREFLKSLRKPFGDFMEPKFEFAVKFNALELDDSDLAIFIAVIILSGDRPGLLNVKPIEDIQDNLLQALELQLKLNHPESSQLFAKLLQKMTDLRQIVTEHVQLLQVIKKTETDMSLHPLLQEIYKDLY
Aromatase (Homo sapiens), sequence (P11511 whole entry, looked up): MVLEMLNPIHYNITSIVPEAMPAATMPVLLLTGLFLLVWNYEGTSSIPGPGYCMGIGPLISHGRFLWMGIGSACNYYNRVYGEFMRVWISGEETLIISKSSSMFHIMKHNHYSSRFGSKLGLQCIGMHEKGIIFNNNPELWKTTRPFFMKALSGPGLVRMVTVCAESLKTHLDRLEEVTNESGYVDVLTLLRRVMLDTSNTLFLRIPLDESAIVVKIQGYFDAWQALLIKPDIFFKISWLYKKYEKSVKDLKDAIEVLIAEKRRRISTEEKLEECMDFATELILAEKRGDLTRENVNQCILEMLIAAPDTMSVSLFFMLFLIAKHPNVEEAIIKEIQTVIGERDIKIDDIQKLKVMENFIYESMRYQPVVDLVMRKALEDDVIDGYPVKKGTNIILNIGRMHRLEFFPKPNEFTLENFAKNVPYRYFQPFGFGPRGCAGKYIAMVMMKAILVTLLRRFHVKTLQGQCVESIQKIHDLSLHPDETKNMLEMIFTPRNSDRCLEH

Row | Compound | Potency [1] | Potency [2] | Potency [3] | Potency [4] | Potency [5] | Potency [6] | Potency [7] | Potency [8] | Potency [9] | Potency [10] | Potency [11] | Potency [12] | Potency [13] | Potency [14] | Potency [15] | Potency [16] | Potency [17] | Potency [18] | Potency [19]
1 | ClC1=C(Cl)[C@]2(Cl)[C@@H]3[C@H]4C[C@H]([C@@H]5O[C@H]45)[C@@H]3[C@@]1(Cl)C2(Cl)Cl | inactive | inactive | inactive | inactive | inactive | inactive | inactive | inactive | inactive | inactive | inactive | inactive | inactive | inactive | 51.8 µM (active) | – | – | – | –
2 | COc1ccc2[nH]cc(CCN(C(C)C)C(C)C)c2c1 | inactive | – | inactive | – | – | – | inactive | inactive | inactive | 22.2 µM (active) | inactive | inactive | inactive | inactive | inactive | inactive | – | – | –
3 | COP(=S)(OC)Oc1nc(Cl)c(Cl)cc1Cl | inactive | – | inactive | inactive | inactive | inactive | inactive | inactive | inactive | – | – | inactive | inactive | inactive | inactive | – | inactive | – | –
4 | CO/N=C(/C1=NOCCO1)c1ccccc1Oc1ncnc(Oc2ccccc2Cl)c1F | – | 54.9 µM [inconclusive] (active) | – | – | – | 8.63 µM (active) | – | 54.4 µM (active) | 54.4 µM (active) | – | – | – | inactive | inactive | – | inactive | 0.544 µM (active) | 0.863 µM (active) | –
5 | Nc1ccc(Cl)cc1C(=O)c1ccccc1F | – | – | – | – | – | – | – | – | – | – | – | – | inactive | inactive | inactive | inactive | – | – | –
6 | CC[N+]1(CC)CCC(OC(=O)C(O)(c2ccccc2)c2ccccc2)C1 (stereo not drawn) | – | – | – | – | – | – | – | – | – | – | – | – | inactive | inactive | inactive | inactive | inactive | – | –
7 | CCOP(=S)(OCC)SC(CCl)N1C(=O)c2ccccc2C1=O (stereo not drawn) | inactive | – | inactive | – | – | – | – | inactive | inactive | inactive | – | – | – | inactive | – | inactive | 9.69 µM (active) | – | –
8 | CC(C)N(C(=O)SC/C(Cl)=C/Cl)C(C)C | inactive | inactive | – | – | inactive | inactive | inactive | – | inactive | inactive | – | – | inactive | inactive | inactive | inactive | inactive | – | –
9 | S=C=NCCc1ccccc1 | inactive | inactive | inactive | inactive | 54.6 µM (active) | – | inactive | inactive | – | 54.6 µM (active) | inactive | – | – | 55.1 µM (active) | – | inactive | – | – | inactive
10 | Cc1ccc2cc3c(ccc4ccccc43)c3c2c1CC3 | – | inactive | inactive | 6.18 µM [activator] (active) | – | 0.546 µM (active) | inactive | – | inactive | 0.487 µM (active) | inactive | – | inactive | inactive | – | – | 1.22 µM (active) | – | –
11 | CCCCCCCc1ccc(O)cc1 | inactive | inactive | inactive | inactive | 24.3 µM (active) | inactive | inactive | – | – | inactive | inactive | inactive | – | inactive | inactive | – | – | – | –
